T1: ENAH 9-116 WH1 (domain begin residue: 9, domain end residue: 116), Q8N8S7
T1 chain: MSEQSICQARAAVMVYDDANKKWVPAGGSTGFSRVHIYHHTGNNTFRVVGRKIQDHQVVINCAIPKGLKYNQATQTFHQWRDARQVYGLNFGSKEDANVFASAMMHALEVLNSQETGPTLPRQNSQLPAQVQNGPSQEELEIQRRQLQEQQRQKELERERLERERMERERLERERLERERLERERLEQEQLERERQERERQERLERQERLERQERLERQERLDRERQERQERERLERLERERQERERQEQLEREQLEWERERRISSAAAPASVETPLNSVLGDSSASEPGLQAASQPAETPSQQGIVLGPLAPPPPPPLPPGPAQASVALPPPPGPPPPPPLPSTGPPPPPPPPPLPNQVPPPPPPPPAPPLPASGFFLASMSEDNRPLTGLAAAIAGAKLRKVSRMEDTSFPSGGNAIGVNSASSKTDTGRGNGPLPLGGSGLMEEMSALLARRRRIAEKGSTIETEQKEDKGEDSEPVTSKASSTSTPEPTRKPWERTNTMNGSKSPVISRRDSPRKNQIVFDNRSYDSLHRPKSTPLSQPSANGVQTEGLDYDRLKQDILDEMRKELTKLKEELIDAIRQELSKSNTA

T2: ESR2 263-500 Hormone_recep (domain begin residue: 263, domain end residue: 500), Q92731
T2 chain: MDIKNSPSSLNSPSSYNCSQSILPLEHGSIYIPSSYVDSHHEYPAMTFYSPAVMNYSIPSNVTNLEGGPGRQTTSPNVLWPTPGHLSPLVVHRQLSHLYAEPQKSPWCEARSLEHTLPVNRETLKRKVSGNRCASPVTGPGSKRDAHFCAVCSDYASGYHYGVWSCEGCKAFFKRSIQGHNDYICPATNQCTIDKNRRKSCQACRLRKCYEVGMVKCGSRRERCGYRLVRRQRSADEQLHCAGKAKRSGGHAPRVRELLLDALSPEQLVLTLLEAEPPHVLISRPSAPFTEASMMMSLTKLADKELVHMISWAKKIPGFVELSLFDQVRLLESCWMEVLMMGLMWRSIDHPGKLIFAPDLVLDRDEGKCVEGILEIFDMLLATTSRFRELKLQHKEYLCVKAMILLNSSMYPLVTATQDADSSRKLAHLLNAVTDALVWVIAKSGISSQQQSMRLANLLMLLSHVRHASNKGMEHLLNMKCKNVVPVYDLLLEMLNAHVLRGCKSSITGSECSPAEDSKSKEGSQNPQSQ

T3: ESRRA 179-423 Hormone_recep (domain begin residue: 179, domain end residue: 423), P11474
T3 chain: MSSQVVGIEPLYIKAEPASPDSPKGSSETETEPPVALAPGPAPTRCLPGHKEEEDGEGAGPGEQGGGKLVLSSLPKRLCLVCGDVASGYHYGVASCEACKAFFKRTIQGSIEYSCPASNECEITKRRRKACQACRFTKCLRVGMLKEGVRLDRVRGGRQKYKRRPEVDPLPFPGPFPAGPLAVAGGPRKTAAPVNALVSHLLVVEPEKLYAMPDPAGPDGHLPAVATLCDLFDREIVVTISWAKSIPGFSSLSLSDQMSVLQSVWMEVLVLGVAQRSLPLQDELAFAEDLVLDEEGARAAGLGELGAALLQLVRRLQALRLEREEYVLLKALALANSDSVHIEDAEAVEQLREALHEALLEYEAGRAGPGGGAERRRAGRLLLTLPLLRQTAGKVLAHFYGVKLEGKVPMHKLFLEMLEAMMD

T4: SPRED1 13-131 WH1 (domain begin residue: 13, domain end residue: 131), Q7Z699
T4 chain: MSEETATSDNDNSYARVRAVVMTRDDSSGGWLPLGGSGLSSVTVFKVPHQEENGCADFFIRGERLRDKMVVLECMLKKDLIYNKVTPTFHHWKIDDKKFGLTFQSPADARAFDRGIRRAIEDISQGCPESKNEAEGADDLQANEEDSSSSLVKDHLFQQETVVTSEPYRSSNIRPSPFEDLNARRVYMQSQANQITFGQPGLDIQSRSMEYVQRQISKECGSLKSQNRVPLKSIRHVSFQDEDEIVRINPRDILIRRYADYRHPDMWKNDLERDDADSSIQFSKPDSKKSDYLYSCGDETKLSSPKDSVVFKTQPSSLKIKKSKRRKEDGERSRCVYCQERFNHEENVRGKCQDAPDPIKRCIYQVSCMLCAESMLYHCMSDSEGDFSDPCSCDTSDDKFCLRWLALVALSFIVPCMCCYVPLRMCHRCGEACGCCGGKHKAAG

T5: ESRRG 219-458 Hormone_recep (domain begin residue: 219, domain end residue: 458), P62508
T5 chain: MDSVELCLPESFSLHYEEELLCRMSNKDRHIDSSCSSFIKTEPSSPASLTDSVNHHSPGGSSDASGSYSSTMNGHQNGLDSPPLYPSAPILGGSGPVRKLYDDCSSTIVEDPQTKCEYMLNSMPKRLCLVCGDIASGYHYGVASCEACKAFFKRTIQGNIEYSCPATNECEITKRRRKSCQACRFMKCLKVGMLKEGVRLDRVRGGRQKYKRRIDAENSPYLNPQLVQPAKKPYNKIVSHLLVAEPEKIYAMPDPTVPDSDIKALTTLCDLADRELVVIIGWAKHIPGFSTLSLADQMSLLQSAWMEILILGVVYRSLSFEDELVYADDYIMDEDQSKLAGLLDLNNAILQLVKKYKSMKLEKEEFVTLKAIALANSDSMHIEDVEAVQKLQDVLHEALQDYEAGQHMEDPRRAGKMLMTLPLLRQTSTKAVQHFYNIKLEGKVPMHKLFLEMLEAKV

T6: EVL 1-130 WH1 (domain begin residue: 1, domain end residue: 130), Q9UI08
T6 chain: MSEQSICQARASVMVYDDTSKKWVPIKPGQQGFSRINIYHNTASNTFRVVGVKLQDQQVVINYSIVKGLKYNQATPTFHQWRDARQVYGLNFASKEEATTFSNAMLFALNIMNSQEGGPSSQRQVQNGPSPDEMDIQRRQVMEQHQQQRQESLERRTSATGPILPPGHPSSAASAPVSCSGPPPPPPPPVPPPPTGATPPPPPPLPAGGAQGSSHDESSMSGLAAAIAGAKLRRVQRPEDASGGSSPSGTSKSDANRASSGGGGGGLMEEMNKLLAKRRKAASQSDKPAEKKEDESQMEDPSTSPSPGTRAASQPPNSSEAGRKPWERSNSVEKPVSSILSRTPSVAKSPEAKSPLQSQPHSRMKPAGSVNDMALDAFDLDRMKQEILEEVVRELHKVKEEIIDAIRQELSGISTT

T7: FKBP3 109-224 FKBP_C (domain begin residue: 109, domain end residue: 224), Q00688
T7 chain: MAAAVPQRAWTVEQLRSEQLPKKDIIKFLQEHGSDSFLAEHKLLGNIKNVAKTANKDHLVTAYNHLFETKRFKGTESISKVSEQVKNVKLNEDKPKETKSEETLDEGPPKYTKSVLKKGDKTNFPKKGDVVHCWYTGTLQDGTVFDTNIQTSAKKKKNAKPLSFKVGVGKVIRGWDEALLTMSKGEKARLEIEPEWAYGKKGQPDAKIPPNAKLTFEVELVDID


biological target: EIF2S1 9-93 S1 (domain begin residue: 9, domain end residue: 93), P05198; experiment: phage ELISA signal ratio (GST-PRM binding over GST background); higher = stronger binding of peptide-phage to the PRM
Sequence (P05198 whole entry, the tested form may be a part): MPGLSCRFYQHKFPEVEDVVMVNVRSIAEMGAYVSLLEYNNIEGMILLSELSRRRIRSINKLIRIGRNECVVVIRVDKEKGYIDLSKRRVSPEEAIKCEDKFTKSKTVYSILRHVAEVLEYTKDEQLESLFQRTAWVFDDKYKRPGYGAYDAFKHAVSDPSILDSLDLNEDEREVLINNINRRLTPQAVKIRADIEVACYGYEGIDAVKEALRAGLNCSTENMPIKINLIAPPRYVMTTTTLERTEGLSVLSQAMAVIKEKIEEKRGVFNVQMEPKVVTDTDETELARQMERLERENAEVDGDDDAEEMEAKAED
In short: (§1)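 Approximately 48 individual clones from selection rounds 4 and 5 were tested by phage ELISA, and those scoring positive were sequenced. They came from five rounds of selecting an M13 phage library of randomized, cysteine-free, glycine-flanked hexadecapeptides on the gene-8 major coat protein against human peptide recognition domains fused to the C-terminus of glutathione S-transferase (GST) in 96-well plates. Each figure in the table is the ELISA signal on the GST-domain fusion relative to the signal on GST alone.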

Binder	phage ELISA signal ratio
SSGSSTRPMRVTRAPT	4.01
VWVAWSWMHSVQMEAD	12.3
EYTNWYWLGYLPETVM	14.6
WTWDSEMGIWTLANDI	20.4

biological target: PABPC1 96-174 RRM_1 (domain begin residue: 96, domain end residue: 174); experiment: as above
In short: as §1

Binder	phage ELISA signal ratio
VWVAWSWMHSVQMEAD	12.3
WTWDSEMGIWTLANDI	20.4

biological target: EIF4A1 29-237 DEAD (domain begin residue: 29, domain end residue: 237), P60842; experiment: as above
Sequence (P60842 whole entry): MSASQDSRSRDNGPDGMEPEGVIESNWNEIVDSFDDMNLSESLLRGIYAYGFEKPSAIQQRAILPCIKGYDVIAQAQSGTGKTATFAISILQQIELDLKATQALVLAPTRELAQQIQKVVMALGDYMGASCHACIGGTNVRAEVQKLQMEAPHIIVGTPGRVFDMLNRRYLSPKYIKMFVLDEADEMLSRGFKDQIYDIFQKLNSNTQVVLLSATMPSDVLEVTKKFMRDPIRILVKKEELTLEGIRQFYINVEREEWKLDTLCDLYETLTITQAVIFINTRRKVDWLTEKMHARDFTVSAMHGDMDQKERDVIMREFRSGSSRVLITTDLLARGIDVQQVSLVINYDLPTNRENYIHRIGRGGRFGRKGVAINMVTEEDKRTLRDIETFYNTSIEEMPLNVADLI
In short: as §1

Binder	phage ELISA signal ratio
EMPQYMMTWYYEPDST	5.95

biological target: EIF4E 2-217 IF4E (domain begin residue: 2, domain end residue: 217), P06730; experiment: as above
Sequence (P06730 whole entry): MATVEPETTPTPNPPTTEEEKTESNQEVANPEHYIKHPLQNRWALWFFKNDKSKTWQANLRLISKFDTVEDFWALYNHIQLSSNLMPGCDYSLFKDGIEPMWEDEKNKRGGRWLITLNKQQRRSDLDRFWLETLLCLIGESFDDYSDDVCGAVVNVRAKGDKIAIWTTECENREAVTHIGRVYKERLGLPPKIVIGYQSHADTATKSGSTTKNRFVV
In short: as §1

Binder	phage ELISA signal ratio
SVWWFGQTPYVLWEAS	7.15
FLYYYGLSHNWFGDQT	7.6
PWSWFTYREQLETENV	20.1

Biological target: T1, ENAH 9-116 WH1 (domain begin residue: …
Experiment: as above
In short: as §1

Binder	phage ELISA signal ratio
WEGNQWEWPPAYMELM	7.2
VTDNAWPYPPVAVSQH	7.69

Biological target: T2, ESR2 263-500 Hormone_recep (domain …
Experiment: as above
In short: as §1

Binder	phage ELISA signal ratio
GVDVWLWDKQWNMWMP	25.9
EERTWSFEEWLWMPAM	26.6

Biological target: T3, ESRRA 179-423 Hormone_recep (domain …
Experiment: as above
In short: as §1

Binder	phage ELISA signal ratio
SQQWSTHYPTFFELML	3.25
EFNQWFADHWQQWHYE	3.76
VQWQDQYPTFYAEMSK	8.22

Biological target: T4, SPRED1 13-131 WH1 (domain begin …
Experiment: as above
In short: as §1

Binder	phage ELISA signal ratio
EFNQWFADHWQQWHYE	5.28

Biological target: T5, ESRRG 219-458 Hormone_recep (domain …
Experiment: as above
In short: as §1

Binder	phage ELISA signal ratio
EHIQGHAPLLWEVLHS	10.8
SFPFLKMYLDPEPDDV	11.2
VHRDYQLGHEWLVFIN	13.1
QYVEEGSWYMLHMYLT	17.4
TNPPAEHMSRLHWELT	18.2

biological target: PCMT1 1-227 PCMT (domain begin residue: 1, domain end residue: 227), P22061; experiment: as above
Sequence (P22061 whole entry): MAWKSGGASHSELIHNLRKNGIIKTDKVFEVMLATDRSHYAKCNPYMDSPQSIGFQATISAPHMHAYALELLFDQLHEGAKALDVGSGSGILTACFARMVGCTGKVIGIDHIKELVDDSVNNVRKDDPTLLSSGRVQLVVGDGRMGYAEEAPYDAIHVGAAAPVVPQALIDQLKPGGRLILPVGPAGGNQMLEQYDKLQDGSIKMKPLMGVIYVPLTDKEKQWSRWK
In short: as §1

Binder	phage ELISA signal ratio
EHIQGHAPLLWEVLHS	10.8
SFPFLKMYLDPEPDDV	11.2
VHRDYQLGHEWLVFIN	13.1
TNPPAEHMSRLHWELT	18.2

Biological target: T6, EVL 1-130 WH1 (domain begin residue: 1, …
Experiment: as above
In short: as §1

Binder	phage ELISA signal ratio
GIGFEWVHDGWWPMWT	13.8

Biological target: T7, FKBP3 109-224 FKBP_C (domain begin …
Experiment: as above
In short: as §1

Binder	phage ELISA signal ratio
WGAGVFLVADPQMEVV	5
VGVYSLQDEPQKRVVV	6.15
QQGIGVFQDWFNHGLI	9.64
